Screening results deposited in PubChem by National Center for Advancing Translational Sciences (NCATS).
FMDV inh: antivirals against foot and mouth disease virus; 410,000 tested, 1.2% active; Potency, µM (titrated, usually from 57.9 µM), for inactives: at the top dose activity change, negative = inhibition, most hits filed as inhibitors; FMDV antiviral cell-based qHTS; calls by dose curve; tested in HEK293T cells; note: read-out not given here; potency is the fitted concentration of half-maximal effect; nearly all actives have a fitted effect of over 45% in size
HCV inh: inhibitors of hepatitis C virus infection; Huh7.5.1 HCVcc-Cre infection, luciferase reporter, 44 h; Potency, µM (highest dose often 41.8 µM), without a hit: top-dose activity change, negative = inhibition, most hits filed as inhibitors; 340,000 tested, 3.4% active; AID 651820; active = well fitted inhibition curve with a large enough effect; inconclusive = small, poorly fitted or top-dose-only effect, or another doubt; inactive = no such curve, though single readings can be large or run the other way; note: potency is the fitted concentration of half-maximal effect
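Antiviral activity was scored by luciferase reporter output from cells infected with HCVcc-Cre (~0.5 moi) in presence of compound, 44 h infection period, cells seeded 1,000/well 4 h prior.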
VACV Venus inh: vaccinia inhibition (Venus reporter); 330,000 tested, 0.46% active; Vaccinia virus Venus reporter expression, fluorescence; Potency, µM (doses to about 36.5 µM), for inactives: at the highest dose activity change, negative = inhibition, usual class: inhibitors; calls by dose curve; tested in A549 cells; note: potency is the fitted concentration of half-maximal effect; nearly all actives have a fitted effect of over 30% in size
VACV mCherry inh: inhibitors of vaccinia virus infection (mCherry reporter signal); 310,000 tested, 0.63% active; AID 720579; Vaccinia virus mCherry reporter infection, fluorescence; Potency, µM (doses to about 36.5 µM), without a hit: at the top dose activity change, negative = inhibition, most hits filed as inhibitors; calls by dose curve; tested in A549 cells; note: potency is the fitted concentration of half-maximal effect; nearly all actives have a fitted effect of over 35% in size
HCMV inh: human cytomegalovirus inhibition; HFF cells, HCMV-luciferase reporter, 72 h; stronger effect = lower value; activity change, negative = inhibition, % at 57.5 µM; 410,000 tested, 4.5% active; in the data active = activity change below about -60%; inconclusive = no clear call, values can overlap the other calls; inactive = above about -39%
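Two-dose cell screen: HFF monolayers treated with compounds and infected with luciferase-expressing HCMV at 1 PFU/cell, 72 h at 37C, then lysed for luciferase measurement.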
* = called active by the depositor; i = inactive; ? = inconclusive; / = not tested or not shown; [ ] = remark or other dose. Shown are actives, neighbours in structure and some others; about 7.3% of the full set was active somewhere. % is set by controls: 0 for no effect and ±100 for the full control effect.

SMILES	FMDV inh	HCV inh	VACV Venus inh	VACV mCherry inh	HCMV inh
CCC(C(=O)Nc1ccc(C(=O)OC)cc1)n1nc(-c2ccc(C)cc2)c2c(c1=O)CCCC2 (stereo unspecified)	?	/	-28%	-23%	-26
CC(C)c1nc2ccc(C(=O)NCc3ccc(F)cc3)cc2o1	-9%	/	-5%[7.34 µM]	-13%[7.34 µM]	35
COc1ccccc1C(=O)Nc1ccc(NC(=O)c2ccco2)cn1	27%	?	-13%	i	17
COc1ccc2c(c1OC)C(=O)N1c3ccccc3C(=O)N(Cc3ccco3)C21 (stereo unspecified)	/	/	-8%	-1%	/
CCN1CCN(c2cc(C)c3cc(NC(=S)N4CCN(c5ccccc5)CC4)ccc3n2)CC1	9%	?	-2%	-15%	-61*
COc1ccccc1-c1cc(NC=O)c2ncc(-c3cccc(C(C)=O)c3)n2c1	-27%	/	?	7.9µM*	59
COc1ccc(OC)c(-c2noc(N3CCN(c4cc(C)ccc4C)CC3)n2)c1	-14%	/	-13%	-8%	10
CC(=NNC(=S)N(Cc1ccccn1)Cc1ccccn1)c1cnccn1	-6%	?	3.5µM*	1.4µM*	-98*
C=CCOc1ccc(/C=C2\SC(N)=NC2=O)cc1OC	0%	-12%	/	/	116
O=[N+]([O-])c1ccc(Oc2ccc(S(=O)(=O)N3CCOCC3)cc2)cc1	-19%	11µM*	0%	?	?
C=CCOC(=O)Nc1c(C(=O)OC)[nH]c2ccccc12	-5%	10µM*	15%	/	53
CCOC(=O)c1c(NC(=O)CSc2nc3cc(Cl)ccc3c(=O)n2Cc2ccco2)sc(C(=O)N(C)C)c1C	-12%	?	-12%	5%	-68*
CCOC(=O)c1c(NC(=O)CSc2nnc(-c3ccccc3)n2CC)sc(C(C)=O)c1C	?	?	-14%	-16%	19
Cn1c(=O)[nH]c2c(cnn2C)c1=O	-11%	1%	-9%	-14%	-98*
CCN(CC)c1ccc(-c2sc(Nc3ccccc3)n[n+]2-c2ccc(F)cc2)cc1	?	-9%	?	i	-4
COCCNC(=O)c1ccc(CN2CCC(Cc3ccccc3)CC2)cc1	-9%	-24%	-11%	i	-2
Cc1cc(C)cc(OCC(O)CN2CCC(CN3C(=O)c4cccc5cccc(c45)C3=O)CC2)c1 (stereo unspecified)	?	2.2µM*	?	?	-101*
CC(=O)c1c(C)[nH]c(C(=O)CSc2ccc(F)cc2)c1C	12%	13µM*	-19%	i	?
COc1cccc(CN(C)CC2CCCN(CCc3ccccc3C)C2)c1 (stereo unspecified)	-23%	11µM*	/	/	-21
Cc1ccccc1-n1ncc2c([N+](=O)[O-])cc([N+](=O)[O-])cc21	-18%	7.9µM*	-7%	-4%[1.46 µM]	-11
COC(=O)C1=CN(Cc2ccc(OC)cc2)C=C(C(=O)OC)C1c1ccsc1	-8%	-19%	-3%	-8%	-7
CCOC(=O)C(C)Sc1nc2c(cnn2-c2ccc(C)cc2)c(=O)[nH]1 (stereo unspecified)	-12%	11µM*	-29%	?	-28
O=C(Nc1nc2c(F)cccc2s1)c1ccc(S(=O)(=O)N2CCCc3ccccc32)cc1	?	/	-1%	-3%	-3
O=C(/C=C/Sc1ccccc1)c1ccc(Cl)cc1	/	-59%	-4%	-14%	-76*
Cc1cnn(-c2cc(N/N=C/c3ccccc3Cl)ncn2)c1	-12%	20%	-13%	-14%	-18
SMILES	FMDV inh	HCV inh	VACV Venus inh	VACV mCherry inh	HCMV inh
CC(=O)N(C)C[C@@H]1OCc2ccccc2-c2c(n(C)c3ccccc23)C(=O)N([C@@H](C)CO)C[C@@H]1C	/	/	/	/	10
C[N+](C)(C)CCCN(Cc1ccc2c(c1)OCO2)C(=O)NC1CCCCC1	-7%	3.2µM*	/	/	22
COc1ccc(-c2cn3c(C)c(C(=O)N4CCCc5ccccc54)sc3n2)cc1	?	11µM*	?	10µM*	?
Cc1cccc(NC2=CC(c3cccc(Br)c3)N(c3cccc(C)c3)C2=O)c1 (stereo unspecified)	-19%	/	-3%	-12%	18
COc1cccc(/C=C2\SC(=S)N(CCCC(=O)NC3=NCCS3)C2=O)c1	-15%	11%	/	/	-29
CCCCCCCCCCCCCCCC[n+]1ccc(CC(O)c2c(C)[nH]c3ccccc23)c2ccccc21 (stereo unspecified)	/	/	i	i	/
Clc1ccc(CCNc2ncnc3nc[nH]c23)cc1	?	10µM*	?	?	/
COc1cc2cc(CN(CCc3cccc(C)c3)C(=S)NCCCN3CCOCC3)c(=O)[nH]c2cc1OC	-11%	?	?	-3%	-82*
